Assay outcomes as filed in PubChem BioAssay.
Rows were chosen to be rich in hits. Some 2.2% of all compounds tested hit in one or more screens of this group.
IDH1 R132H inh: human IDH1 R132H inhibition | Potency, µM (doses to about 76.6 µM), actives largely listed as inhibitors | IDH1-R132H enzyme, NADPH consumption, diaphorase/resazurin fluorescence | 390,000 compounds, 0.093% hits | AID 602179 | O75874; also: nearly all actives have a fitted effect of over 65% in size
Target sequence (O75874 whole entry R132H, stated change not applied): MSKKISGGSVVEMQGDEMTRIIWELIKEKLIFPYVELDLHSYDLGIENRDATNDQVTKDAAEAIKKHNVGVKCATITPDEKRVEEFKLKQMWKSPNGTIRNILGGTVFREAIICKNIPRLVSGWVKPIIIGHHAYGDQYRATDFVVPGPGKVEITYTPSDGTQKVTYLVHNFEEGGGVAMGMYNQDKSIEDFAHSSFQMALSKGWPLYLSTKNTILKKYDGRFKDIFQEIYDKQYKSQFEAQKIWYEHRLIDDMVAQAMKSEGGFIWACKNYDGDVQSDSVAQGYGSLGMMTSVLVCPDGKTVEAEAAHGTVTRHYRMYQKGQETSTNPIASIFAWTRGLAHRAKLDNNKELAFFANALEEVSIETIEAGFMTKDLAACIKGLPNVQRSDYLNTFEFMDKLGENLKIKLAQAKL
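IDH1-R132H (0.5 ug/mL) preincubated 30 min with compound, then NADPH (0.016 mM) and alpha-KG (2 mM) added; 80 min at RT, pH 7.5. Remaining NADPH coupled via diaphorase/resazurin to fluorescence (540/590 nm); concentration-response curves normalized to no-enzyme control.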
LDHA block: inhibitors of human lactate dehydrogenase A; P00338; purified LDHA, NADH/diaphorase-resazurin fluorescence; stronger effect = lower value; activity change, % (values are at about 110 or 230 µM); 480,000 compounds, 0.15% hits; AID 1347041; in the data active = activity change below about -30%; inconclusive = mostly about -25% to -30%
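LDH5 2 nM; NADH 0.06 mM, pyruvate 0.2 mM; 200 mM Tris pH 7.4, EDTA, Tween-20; 5 min RT. Detection: diaphorase 0.133 mg/mL + resazurin 37 µM, fluorescence ex540/em590 at 0 and 20 min; normalized to enzyme-free and DMSO wells.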
HepG2 viability: HepG2 cytotoxicity, counter-screen for TGF-b inhibitors | HepG2 CAGA-GFP viability, ATP luminescence, 18 h | AID 588856 | Potency, µM (top dose mostly 46.1 µM), most hits filed as cytotoxic | 410,000 compounds, 0.76% hits
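HepG2 CAGA-GFP cells (1000/well, DMEM with 1% FBS) received compound, then TGF-beta at 500 pg/mL final, and were incubated 18 hours at 37 degrees C. Viability was read by CellTiter-Glo luminescence. Media-only wells were set as complete cell-killing and DMSO as no toxicity.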
ATXN2 expr inh: ATXN2 expression inhibition; HEK-293 ATXN2-luciferase reporter, luminescence, 24 h; 360,000 compounds, 0.72% hits; Potency, µM (titrated, usually from 57 µM), usual class: inhibitors; also: nearly all actives have a fitted effect of over 55% in size
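ATXN2-luciferase reporter cells (luciferase flanked by upstream and downstream ATXN2 gene portions) were treated 24 h at 37 °C with compounds at up to 57 uM. SteadyGlo luminescence gave expression; GF-AFC fluorescence gave viability.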
TGFb SMAD3 inh: blocks TGF-b signaling. HepG2 CAGA-GFP TGF-b/SMAD3 reporter, GFP fluorescence, 18 h; TGF-beta stimulated, 500 pg/mL final. Potency, µM (highest dose often 46.1 µM), hits mostly inhibitors. 410,000 compounds, 1.2% hits. AID 588855; also: nearly all actives have a fitted effect of over 65% in size
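GFP signal (ex488/em500-530) from TGF-beta-stimulated HEPG2 CAGA-GFP cells, 500 pg/mL final, 18 h at 37 degrees C in DMEM plus 1% FBS, normalized to unstimulated and DMSO-stimulated controls.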
S2 tox: cell viability loss in ATXN counter-screen | 400,000 compounds, 0.49% hits | AID 651635 | Potency, µM (doses to about 56.7 µM), actives largely listed as cytotoxic | S2 cells (HEK-293 line with an ATXN2-luciferase reporter) viability, CellTiter-Fluor protease fluorescence, 24 h; also: nearly all actives have a fitted effect of over 40% in size
Each line names hits and unclear results; the compound was inactive in the other large screens. Unless noted, calls follow the shape of the dose curve; as a rule, active = well fitted curve in the direction sought with a large enough effect; inconclusive = small, poorly fitted or top-dose-only effect, or another doubt; inactive = no such curve, though single readings can be large; an effect the other way counts as inactive or inconclusive.

CCOc1ccc2[nH]c3c(NCCO)ncnc3c2c1	none
CCCOc1ccc(C(=O)Nc2cccc(-c3nc4ccccc4[nH]3)c2)cc1	ATXN2 expr inh inconclusive, TGFb SMAD3 inh inconclusive, S2 tox inconclusive
COc1cc2c(cc1NC(=O)C(Cl)Cl)-c1ccc(NC(=O)C(Cl)Cl)cc1C2	HepG2 viability 7.9µM, TGFb SMAD3 inh 4.5µM (no result: S2 tox)
COc1ccc(-n2cnc3cc(N)ccc32)cc1	none
C[C@@H]1[C@H](C)CC[C@]2(C(=O)O)CC[C@]3(C)C(=CC[C@@H]4[C@@]5(C)CC[C@H](O)C(C)(C)[C@H]5CC[C@]43C)[C@@H]12	ATXN2 expr inh 55.9µM (no result: IDH1 R132H inh, LDHA block, HepG2 viability, TGFb SMAD3 inh, S2 tox)
Cc1ccccc1Cn1c2ccccc2c2cnn(CC(=O)NCCCN3CCOCC3)c(=O)c21	none
O=C(NCc1ccco1)c1ccc(COc2cc(Cl)ccc2Cl)cc1	TGFb SMAD3 inh inconclusive
CN1CCN(Cc2nc3ccccc3c(=O)n2Cc2nc(-c3ccc([N+](=O)[O-])cc3)cs2)CC1	HepG2 viability 11.2µM, ATXN2 expr inh inconclusive, TGFb SMAD3 inh 15.8µM, S2 tox inconclusive
Cc1ccc(C)c(Nc2nn3c(=O)c4ccc(C(=O)NCCC5=CCCCC5)cc4nc3s2)c1	TGFb SMAD3 inh inconclusive
COc1ccc(Cl)cc1NC(=S)NNC(=O)C1(C)CC1(Cl)Cl (centres undefined)	TGFb SMAD3 inh 20µM
O=C(Cn1c(=O)n(-c2ccccc2)c(=O)c2ccc(C(=O)NCc3ccc4c(c3)OCO4)cc21)Nc1ccc(Br)cc1	none
COc1ccc(C(=O)N2CCN(c3ccc(C)cc3C)CC2)cc1OC	none
COc1ccccc1Cc1c(-c2ccc(Cl)cc2)nc2c(C)cc(Br)cn12	HepG2 viability 13µM, ATXN2 expr inh inconclusive, TGFb SMAD3 inh 14µM, S2 tox inconclusive (no result: IDH1 R132H inh)
CCCCC(=O)NCc1ccc(-c2nc3ccccc3s2)cc1	LDHA block -30 (no result: IDH1 R132H inh, HepG2 viability, ATXN2 expr inh, TGFb SMAD3 inh, S2 tox)
CCOC(=O)C1=C(CN2CCN(C(=O)c3ccco3)CC2)NC(=O)NC1c1ccc(F)cc1 (centres undefined)	none
C=CC(=O)Nc1cccc(Nc2nc(NC3CCC(N(C)C)CC3)nc3c2ncn3C(C)C)c1 (centres undefined)	ATXN2 expr inh 0.031µM (no result: IDH1 R132H inh, LDHA block, HepG2 viability, TGFb SMAD3 inh, S2 tox)
Cc1ccc(S(=O)(=O)N2[C@@H](c3ccc(Br)cc3)C(C(=O)O)=CC[C@H]2c2ccc(Cl)cc2)cc1	TGFb SMAD3 inh inconclusive
CCCCc1ccc(-n2nc3ccc(NC(=O)c4cc5ccccc5o4)cc3n2)cc1	ATXN2 expr inh inconclusive, TGFb SMAD3 inh inconclusive, S2 tox 22µM
O=C(Nc1oc2ccccc2c(=O)c1-c1ccc2c(c1)OCO2)c1ccc(F)cc1	none (no result: IDH1 R132H inh, HepG2 viability, ATXN2 expr inh, TGFb SMAD3 inh, S2 tox)
COCCn1c(C)cc(C(=O)CSc2nnc(C)s2)c1C	ATXN2 expr inh 5µM
Cc1ccc2c(c1C)-c1c(ccc(C)c1C)C(=O)C2=O	HepG2 viability 4µM, ATXN2 expr inh inconclusive, TGFb SMAD3 inh 2.5µM, S2 tox inconclusive
CCOc1ccc(C(=O)C(CN2CCOCC2)c2ccccc2)cc1 (centres undefined)	ATXN2 expr inh 28.2µM, TGFb SMAD3 inh inconclusive (no result: S2 tox)
COc1ccc(S(=O)(=O)CC(=O)c2cc3cc(Br)ccc3oc2=O)cc1	TGFb SMAD3 inh 13µM (no result: ATXN2 expr inh)
Cc1noc(/C=C/N(C)C)c1S(=O)(=O)N1CCCC(C(=O)NC2CCCCC2C)C1 (centres undefined)	none
Cc1cccc(CSc2nnc(CCNC(=O)OC(C)(C)C)o2)c1	none
CCN(CC)C(=O)[C@H]1C[C@H](CC(=O)NCc2ccc(OC)c(OC)c2)C(=O)N2CCc3c([nH]c4cc(-c5ccco5)ccc34)[C@]12C	ATXN2 expr inh inconclusive, TGFb SMAD3 inh 13µM, S2 tox inconclusive
Nc1nc(-c2cccs2)c(NC(=O)c2ccccc2)s1	ATXN2 expr inh inconclusive, TGFb SMAD3 inh inconclusive, S2 tox 22.4µM
Cc1ccc(C(=O)Nc2onc3c2CCCC3)cc1	ATXN2 expr inh 7.9µM, S2 tox inconclusive
Cc1cc(N(C)C)cc(C)c1/C=C/c1cc[n+](C)c2ccccc12	TGFb SMAD3 inh 8.91µM (no result: IDH1 R132H inh, LDHA block, ATXN2 expr inh, S2 tox)
Cc1ccc(-c2nnc3ccc(SCC(=O)N4CCc5ccccc54)nn23)cc1	none
OC1(c2ccc(Cl)c(Cl)c2)C[n+]2ccccc2N1Cc1ccccc1 (centres undefined)	ATXN2 expr inh 35µM, TGFb SMAD3 inh inconclusive (no result: S2 tox)
